Screens from PubChem BioAssay.
LRH-1 inv ag = NR5A2 inverse agonism in reporter assay; actives 0.13% (n = 360,000); inhibition, % at 3.6 µM; O00482; HEK293T StAR-luciferase reporter, LRH-1 transfected, 24 h;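 active means inhibition above the mean inhibition of all tested compounds plus 3 SD, cut at about 73% in these data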;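 further: 0% = DMSO wells and 100% = reporter-only cells lacking LRH-1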
NCOA1 inh = human NCOA1 inhibition; actives 0.12% (n = 360,000); inhibition, % at 3.6 µM; AID 588354; HEK293 GAL4-SRC1 luciferase reporter, luminescence;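 active means inhibition above the campaign mean plus 3 SD, with each screening campaign given its own cutoff, cut at about 60% in these data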;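 further: 0% = DMSO treated cells and 100% = gossypol at 36 µM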
NCOA3 inh = inhibitors of human steroid receptor coactivator 3 (SRC3); Q9Y6Q9; HEK293 GAL4-SRC3 luciferase reporter, luminescence; inhibition, % at 3.6 µM; actives 0.17% (n = 360,000);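 active means inhibition above a per-campaign cutoff, the mean of all compounds plus 3 SD, cut at about 60% in these data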;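 further: 0% = DMSO-treated cells and 100% = gossypol-treated cells at 36 µM; higher means less SRC3-driven luciferase light from the GAL4 reporter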
NR2F2 inh = blocks human COUP-TFII nuclear receptor | P24468 | HEK293T NGFI-A luciferase reporter, luminescence | inhibition, % at 8.6 µM | actives 0.7% (n = 370,000);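 active means inhibition above a per-plate cutoff, mean inhibition of test wells between control levels plus 3 SD, cut at about 38% in these data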;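 further: cells cotransfected with COUP-TFII expression vector driving the NGFI-A reporter; 0% = median of COUP-TF2 test wells and 100% = reporter-only cells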
Target sequence (P24468 whole entry, looked up): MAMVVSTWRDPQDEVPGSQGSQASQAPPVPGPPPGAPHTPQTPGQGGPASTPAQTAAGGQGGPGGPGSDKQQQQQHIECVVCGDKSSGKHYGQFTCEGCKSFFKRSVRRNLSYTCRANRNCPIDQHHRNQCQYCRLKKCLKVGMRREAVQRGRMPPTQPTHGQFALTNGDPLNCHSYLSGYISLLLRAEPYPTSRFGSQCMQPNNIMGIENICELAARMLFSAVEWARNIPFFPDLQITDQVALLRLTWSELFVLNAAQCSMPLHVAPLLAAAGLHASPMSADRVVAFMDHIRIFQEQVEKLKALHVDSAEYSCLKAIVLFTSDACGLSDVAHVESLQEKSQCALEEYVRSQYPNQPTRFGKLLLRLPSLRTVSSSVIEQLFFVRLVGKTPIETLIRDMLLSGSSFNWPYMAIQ
NCOA2 inhibitor = human SRC2 (NCOA2) inhibition | Q15596 | HEK293 GAL4-SRC2 luciferase reporter, luminescence | inhibition, % at 9 µM | actives 0.17% (n = 370,000) | AID 651957;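 active means inhibition above the mean inhibition of all tested compounds plus 3 SD, set per campaign, cut at about 52% in these data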;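 further: 0% = DMSO treated cells and 100% = cells given Gossypol at 36 µM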
Gal4-VP16 ctr = inhibits VP16 reporter, flagging COUP-TFII antagonist hits | actives 25% (n = 2,500) | AID 687007 | inhibition, % at 8.5 µM | HEK293 Gal4-VP16 luciferase reporter, luminescence | shares compounds with NR2F2 inh; in the data active means inhibition above about 13%
NR2F2 inh conf = COUP-TFII (NR2F2) inhibition, confirmation assay; shares compounds with NR2F2 inh; HEK293 NGFI-A luciferase reporter, luminescence; inhibition, % at 8.5 µM; actives 45% (n = 2,500);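 active means mean inhibition over three repeats above a set limit taken from the earlier primary screen, cut at about 38% in these data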;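 further: 100% = cells given the luciferase reporter alone without the COUP-TF2 vector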
An asterisk follows results filed as active; · = no result shown. Shown are actives, neighbours in structure and some others; about 0.81% of the full set was active somewhere.

SMILES	LRH-1 inv ag	NCOA1 inh	NCOA3 inh	NR2F2 inh	NCOA2 inhibitor	Gal4-VP16 ctr	NR2F2 inh conf
CCOC(=O)[C@]12Cc3cc(Cl)ccc3[C@H]1N(C(C)C)C(=O)c1ccccc12	33.7	·	·	41.3*	-4.1	21.3*	52.8*
Cc1cc(O)c2c(c1)C(=O)[C@@]13C(=C2O)C(=O)[C@H]2C(O)[C@@H]1[C@H]1C(O)[C@@H]3C(=O)C3=C(O)c4c(O)cc(C)cc4C(=O)[C@@]312 (stereo partly specified)	·	·	·	40.7*	-13.6	6.0	28.2
N#CC1c2ccccc2-n2nncc2CN1Cc1cc(Cl)cc(Cl)c1 (stereo unspecified)	93.3*	82.7*	90.7*	83.8*	85.8*	56.0*	64.4*
CCOC(=O)c1cccc(-[n+]2c(-c3ccccc3)cc(-c3ccccc3)cc2-c2ccccc2)c1	23.3	8.4	30.0	33.4	8.2	·	·
C[C@H](NC(=O)OCc1ccccc1)[P+](=O)O	·	·	·	-11.1	-0.8	·	·
CCOC(=O)CC[C@@H]1CC[C@]2(CCCN(Cc3ccccn3)C2)O1	·	·	·	-1.9	8.7	·	·
CCN(CC)C1=NC(=[N+](CC)CC)c2ccccc21	55.1	40.2	26.8	45.5*	31.2	12.2	52.3*
CC1C(OC(=O)CCC(=O)NC(C)(C)CO)O[C@H]2OC3(C)CC[C@H]4[C@H](C)CCC1C24OO3 (stereo partly specified)	90.5*	54.6	53.5	45.6*	5.6	7.3	49.7*
Cc1ccc(-c2cc(-c3ccc(C)cc3)[n+](C)o2)cc1	65.9	48.6	53.9	68.6*	-6.1	6.4	56.4*
O=[N+]([O-])c1ccc(N2CCOCC2)c2c1no[n+]2[O-]	91.7*	77.6*	91.4*	89.2*	97.0*	62.2*	-105.5
Cc1ccc(-c2cc(-c3ccccc3)cc(-c3ccccc3)[n+]2-c2ccccc2)cc1	97.6*	56.4	83.7*	76.2*	74.6*	30.6*	88.6*
COc1ccc(C[C@H]2NC[C@H](O)[C@H]2OC(C)=O)cc1	102.1*	94.6*	92.7*	89.3*	70.5*	20.4*	83.5*
COC(=O)[C@@]1(O)c2c(oc3cccc(O)c3c2=O)C=C[C@H]1O	·	·	·	-17.6	-20.6	·	·
COC(=O)C1C(c2ccccc2)CC2CCC1N2C (stereo unspecified)	·	·	·	-28.0	-0.8	·	·
COc1ccc(CNCCc2c(C)[nH]c3ccc(OC(F)(F)F)cc23)c(OC)c1	26.2	7.0	7.2	51.5*	21.2	1.7	44.8*
CCOC(=O)[C@]12Cc3cc(OC)ccc3[C@H]1N(C(C)C)C(=O)c1cc(OC)ccc12	9.8	·	·	17.7	28.3	·	·
CN(C)c1ccc(-[n+]2c(-c3ccccc3)cc(-c3ccccc3)cc2-c2ccccc2)cc1	89.6*	59.0	82.5*	85.8*	-1.9	27.3*	90.0*
CC(=O)OC1CC(OC2C(O)CC(OC3C(O)CC(OC4CCC5(C)C(CCC6C5CCC5(C)C(C7=CC(=O)OC7)C(O)CC65O)C4)OC3C)OC2C)OC(C)C1OC1OC(CO)C(O)C(O)C1O (stereo unspecified)	98.4*	84.4*	81.5*	73.9*	38.1	35.6*	65.3*
C[C@]12C[C@H](O)[C@@H](O)CC1=CCC1C2CC[C@@]2(C)C1CC[C@@H]2O (stereo partly specified)	-10.9	9.1	6.3	0.6	-6.4	·	·
CCOC(=O)[C@]12Cc3ccc4ccccc4c3[C@H]1N(Cc1ccccc1)C(=O)c1ccccc12	9.1	·	·	-13.5	15.1	·	·
CC(C)(C)NC(=O)CN1C(=O)[C@@H](Cc2c[nH]c3ccccc23)N=C(c2ccccc2)c2ccccc21	·	·	·	2.7	5.0	·	·
COc1ccc(Cc2cn(C)c(N)n2)cc1	·	·	·	-4.5	-8.8	·	·
CCN1CCN(c2ncnc3ccc(Br)cc23)CC1	18.8	50.5	38.4	42.0*	38.6	11.0	23.2
N#Cc1ccc(NC(=S)N2Cc3cc(Br)ccc3-n3nncc3C2)cc1	·	·	·	8.5	0.8	·	·
C[C@H]1C[C@@H](C)C(=O)[C@@H]([C@H](O)CC2CC(=O)NC(=O)C2)C1	103.1*	91.5*	93.0*	84.8*	71.9*	6.3	69.8*
SMILES	LRH-1 inv ag	NCOA1 inh	NCOA3 inh	NR2F2 inh	NCOA2 inhibitor	Gal4-VP16 ctr	NR2F2 inh conf
CC(C)CC(NC(=O)CCCNC(=O)CCC(=O)OC1O[C@H]2OC3(C)CC[C@H]4[C@H](C)CCC(C1C)C24OO3)C(=O)O (stereo partly specified)	84.0*	43.1	72.7*	45.9*	22.6	-2.5	45.2*
CC1C(=O)CC2(C(C)C)CC12 (stereo unspecified)	24.0	-1.0	16.8	-26.4	5.6	·	·
COc1ccc(CN2Cc3cnnn3-c3ccccc3C2c2ccccc2)cc1 (stereo unspecified)	-9.1	12.3	7.2	9.5	14.8	·	·
c1ccc(Cn2nnnc2C2CN=C(c3ccccc3)c3ccccc3N2)cc1 (stereo unspecified)	·	·	·	0.4	8.5	·	·
COc1ccc2[nH]c(C)c(CCNCc3cc(OC)c(OC)c(OC)c3)c2c1	11.7	4.2	7.7	12.6	2.4	·	·
c1ccc(-c2cc(-c3ccccc3)[n+](-c3ccccc3)c(-c3ccccc3)c2)cc1	57.4	35.2	65.7*	72.7*	16.8	15.2*	45.0*
COc1ccc(CCNC2CCCCC2)cc1	-22.4	-7.4	14.5	2.3	-18.1	·	·
COC(=O)C1=C(c2cccc(OCc3ccccc3)c2)C[C@@H]2CC[C@H]1N2C(=O)NCc1ccc2[nH]ccc2c1	5.6	2.4	-15.4	13.1	-0.8	·	·
C[C@H]1CCC/C=C/[C@@H]2C[C@H](O)C[C@H]2[C@@H](O)/C=C/C(=O)O1	61.2	18.2	57.3	52.8*	22.6	18.0*	30.7
Cc1cc(N2CCNC[C@H]2C)ccc1N1CC[C@@H](O)C1	·	·	·	-7.0	-24.8	·	·
CC(=O)OC1CC2(O)C3CCC4CC(O)CCC4(C)C3CCC2(C)C1C1=CC(=O)OC1 (stereo unspecified)	99.0*	85.5*	87.6*	76.8*	50.4	46.9*	71.9*
COc1ccc(CN2Cc3cnnn3-c3ccccc3C2C#N)cc1 (stereo unspecified)	35.9	23.4	46.2	59.0*	42.6	26.3*	13.2
COc1ccc(-n2c(O)c(C(C)=NCCc3c[nH]c4ccccc34)c(=O)[nH]c2=O)cc1	12.8	-28.9	-1.6	-1.1	4.7	·	·
CC1CC(C)CC(C)C(O)C(C#N)=CC=CCC(C2CCCC2C(=O)O)OC(=O)CC(O)C(C)C1 (stereo unspecified)	98.4*	94.2*	93.6*	83.5*	75.7*	23.1*	79.9*
C=CCCC(NC(=O)OCc1ccccc1)P(=O)(Oc1ccccc1)Oc1ccccc1 (stereo unspecified)	·	·	·	3.2	·	·	·
